Test results published in ChEMBL document CHEMBL3988442, “University of Dundee, Small-Polar-MMV Screening Library” (2021).
Values joined by “and” are separate entries in the source; they are usually repeats but may differ in a detail not shown here. Identical values can stand only once. Hit rate of the full screen: of about 34,000 compounds, about 290 (0.85%) showed an effect of 50% or more. The full list was thinned out, with strong results kept by preference.

System: Plasmodium falciparum
Experiment: Plasmodium falciparum sporozoite viability assay
Assay type: functional, organism-based
Set-up: scale not given: in the data most compounds retested in dose-response had high values

SMILES	Percent Effect [%]	Percent Effect (10 mM as filed; unlikely as a test dose)
c1ccc(-c2nnc(N3CCCC4(CCOC4)C3)s2)cc1 (configuration not stated)	–	67.59% and 93.8% and 88.49%
CC(=O)Nc1ncc(S(=O)(=O)Nc2ccc(C)cc2)s1	–	-23.3% and -22.01%
Cc1ccc(C2(C(=O)NCCCn3cccn3)CCOCC2)cc1	–	-25.15% and -19.39%
COCCN(C)c1ccc(NCc2ccsc2)nc1	–	67.62% and 57.94%
CC(=O)N[C@H]1CCO[C@@H](c2cccc(NC(=O)C(C)(C)C)c2)C1	–	12.38% and 11.09% and 3.549%
CN(C)c1ncccc1CNS(=O)(=O)c1ccc(F)cc1F	5.626	–
COc1ccccc1-n1cc(C(=O)NCCCn2nc(C)nc2C)cn1	3.022	–
Cc1ccoc1C(=O)NC1CCN(C(=O)Nc2ccccn2)CC1	4.048	–
CCN1CCN(c2ccc(CNC(=O)Cc3c(C)noc3C)cn2)CC1	9.727	–
CCc1n[nH]c(C(=O)NCCn2ccnc2C)c1C	–	-3953% and -3827%
CC(C)(CO)Nc1ccc(-c2nc(-c3ccccc3F)no2)cn1	–	13.89% and 24.65%
Cc1ccc(C(O)CN2CCN(Cc3nccn3C)CC2)cc1C (configuration not stated)	1.122	–
Cl.c1ccc(-c2cc(CNCCCC3CCOC3)c3nnnn3c2)cc1 (configuration not stated)	-4.775	–
O=C(O)C(F)(F)F.O=C(c1ccccc1)N1CCCC2(CCN2Cc2cccc(F)c2)C1 (configuration not stated)	4.203	–
Cc1ccc(Nc2nccc(C3CCN(C(=O)CO)C3)n2)nc1 (configuration not stated)	–	-6.369% and -30.39% and -30.26%
O=C(O)C(F)(F)F.O=c1ccc2c(n1CC1CC1)CCC(NCc1cccs1)C2 (configuration not stated)	4.557	–
Cc1cccc(Nc2nccnc2C2CCCN2CC(N)=O)n1 (configuration not stated)	7.262	–
C[C@@H]1CN(Cc2ccccn2)C[C@]12CCN(Cc1cccnc1)C2=O.O=C(O)C(F)(F)F.O=C(O)C(F)(F)F.O=C(O)C(F)(F)F	-3.791	–
Cc1ccc(Nc2nccc(C3CCN(CC(N)=O)C3)n2)nc1 (configuration not stated)	–	101.9% and 103.5% and 87.92%
CC(=O)Nc1cc(CCC2CCN(C(=O)c3ccccn3)CC2)ccn1	–	2.531% and -14.73% and -5.68%
CCc1cc(C(=O)N2CCc3nc4c(C)csc4c(=O)n3CC2)on1	-3.013	–
COc1ccc(CN2CCN(C(C)=O)CC3(CC(=O)N(C)C3)C2)cc1.O=C(O)C(F)(F)F (configuration not stated)	6.785	–
CCC(=O)N1CCC(Cc2ccccc2-c2cccc(C)c2)(C(N)=O)C1 (configuration not stated)	2.181	–

SMILES	Percent Effect [%]	Percent Effect (10 mM as filed; unlikely as a test dose)
CC(C)Cc1nc(CO)n(-c2ccc3c(c2)OCCO3)n1	–	46.72% and 37.75%
CNc1cc(C)nc(N2C[C@H](NC(=O)C3CCOCC3)[C@@H](C3CC3)C2)n1	–	-9.822% and -7.832% and -7.881%
Cc1cc(C)n(C2CCN(Cc3nc4ccccc4n3C)CC2)n1	1.623	–
Cc1nn(C)c(N2CCOCC2)c1CNCc1ccc(N(C)C)nc1	–	6.683% and 14.39% and 13.71%
c1ccc(OCCN2CCc3c(ncn3C3CC3)C2)cc1	1.314	–
O=C(Cc1ccc(F)cc1)NCCNc1cc(N2CCCC2)cnn1	–	2.363% and 4.651%
CNC(=O)c1cn[nH]c1C1CCCN1C(=O)c1cccnc1 (configuration not stated)	6.523	–
CC(NC(=O)Nc1ccc(OC2CCCC2)cc1)c1nc[nH]n1 (configuration not stated)	–	68.07% and 85.04%
O=C(O)CCNC(=O)N1CCc2c([nH]c3ccc(Cl)cc23)C1	–	-34.22% and -28.29%
COc1cccc(Nc2nc(C3CCCNC3)c3sc(C)c(C)n23)c1.Cl (configuration not stated)	–	4.856% and 5.657% and 12.75%
CN(C)C(=O)CN1CCCC1c1nccnc1Nc1ccccn1 (configuration not stated)	-3.467	–
Cc1ncccc1NC(=O)[C@@H]1CCO[C@@H]2CCN(c3ccncn3)C[C@H]21	1.798	–
Cc1nc(C)c(CNC(=O)N2CCc3ccccc3C2CO)s1 (configuration not stated)	-12.91	–
CCOC(=O)CN1CCC2(CC1)CC(=O)c1ccc(OC)cc1O2	-0.03409	–
CCn1cc(CN2CCCN(C(=O)c3ccccc3OC)CC2)cn1	5.544	–
Cc1ccc(CNC(=O)NC(C)Cn2cccn2)cn1 (configuration not stated)	11.6	–
COCc1noc(-c2ccc(N3CCCC3c3nccs3)nc2)n1 (configuration not stated)	12.02	–
CN1CCCc2cc(CNC(=O)c3cc[n+]([O-])cc3)ccc21	8.46	–
CN(C)C(=O)N1CCN(Cc2cnc(-c3ccsc3)s2)CC1	-10.41	–
Cc1ccsc1-c1cccc(-c2ccn(CC3CCNC3)n2)c1 (configuration not stated)	–	75.23% and 72.27% and 75.29%
CSc1ccccc1C(=O)Nc1ccc(OC2CCN(C)CC2)cc1	–	86.05% and 73.83% and 74.05%
Cc1ccc(-c2nnc(CN3CCc4cnc(C)nc4C3)o2)cc1	–	3.206% and -6.075% and -3.091%
COc1cc(NC(=O)c2ccc(CN3CC[C@H](O)C3)cc2)cc(OC)c1	–	90.3% and 82.4%

SMILES	Percent Effect [%]	Percent Effect (10 mM as filed; unlikely as a test dose)
COCC(=O)N1CCN(Cc2csc(-c3ncccn3)n2)CC1	–	-31.63% and -33.22% and -17.89%
CCOCC1CN(C(=O)c2ccncn2)Cc2cnn(CC)c21.O=C(O)C(F)(F)F (configuration not stated)	-5.589	–
COc1ccc(-n2ncc3c2NC(=O)CSC3C(C)C)cc1 (configuration not stated)	-10.71	–
Cc1nc(-c2nc(C(=O)N(C)C)c3ccccn23)cn1C(C)C	–	38.79% and 23.46% and 42.96%
COCCOc1ccc(S(=O)(=O)Nc2cccc(O)c2F)cc1C	–	65.91% and 54.13%
Cc1ccnc(NC(=O)c2ccc(Cl)o2)c1	–	72.69% and 57.82%
CSCc1cc(F)ccc1CNC(=O)N1CCOCC1	1.579	–
COC(=O)Nc1ccc(CNc2cncc(-n3cccn3)n2)cc1	-0.1023	–
CSc1ccc(-c2nc(CN3CCC(NC(C)=O)CC3)c(C)o2)cc1	–	0.03712% and -0.9585% and 6.229%
Cc1[nH]ccc1C(=O)Nc1cccc(CN2CCC(O)CC2)c1	11.84	–
COc1ccc2c(c1)c(-c1nc(N(C)C)ncc1CN)cn2C	23.78	–
CCn1ncc2c1CCCC2NCc1ccc2c(c1)OCCO2 (configuration not stated)	–	33.22% and 25.15%
CCCc1nnc(NC(=O)N2CCCC(NC(C)=O)C2)s1 (configuration not stated)	–	54.93% and 67.74%
CNC(=O)CN1CCCC12CCN(C(=O)c1ccccc1F)CC2.O=C(O)C(F)(F)F	-2.189	–
COc1ncccc1NC(=O)C1CC1	5.184	–
CC(=O)NC1CCCN(C(=O)Nc2nnc(C(C)C)s2)C1 (configuration not stated)	–	68.35% and 80.73%
CNc1cncc(C2CCCN2S(=O)(=O)c2ccccc2F)n1 (configuration not stated)	7.397	–
Cc1nn(C)c(C)c1C1CCCN1c1ncnc2sccc12 (configuration not stated)	-0.7353	–
Cl.Cl.NCC(=O)N1CCCC(c2ccnc(Nc3cnccn3)n2)C1 (configuration not stated)	10.19	–
O=S(=O)(C1CC1)N1CCC2(COCc3cnc(-c4cccnc4)nc32)C1 (configuration not stated)	9.968	–
CN1CCC(c2cccc(-c3cccc(C(=O)O)c3)n2)CC1	10.86	–
COC1COC2(CCN(CC3CCOCC3)CC2)C1.O=C(O)C(F)(F)F (configuration not stated)	2.7	–
Cn1ncc(NCc2cccc(F)c2)c(Cl)c1=O	2.958	–

SMILES	Percent Effect [%]	Percent Effect (10 mM as filed; unlikely as a test dose)
COCCNC(=O)C1(CCCc2cccnc2)CCCN1C (configuration not stated)	16.89	–
CCc1nc(CN2CCCC(N(C)Cc3cnn(C)c3)C2)no1 (configuration not stated)	-6.257	–
Cc1cc(CN(C)C(=O)c2ccc(OC(C)C)nc2)no1	6.375	–
Cl.O=S1(=O)CCC(NCCn2cncc2-c2ccc3c(c2)CCCO3)C1 (configuration not stated)	-8.887	–
CNC(=O)CCC(=O)N1CCOC(c2ccc3cc(OC)ccc3c2)C1 (configuration not stated)	–	98.94% and 98.67% and 101%
CCC1=N[C@@]2(CC[C@@H]3CN(Cc4ccc(Cl)cc4)C[C@@H]32)C(=O)N1C.O=C(O)C(F)(F)F	-5.486	–
CNc1cc(C)nc(N2C[C@@H](C(=O)O)[C@H](C3CC3)C2)n1	–	73.63% and 80.29% and 69.7%
CNC(=O)N1CC[C@H]2N(C)CC[C@@]2(C(=O)N2CCOCC2)CC1.O=C(O)C(F)(F)F	9.37	–
CN(C)c1ncc(-c2ccc(C(N)=O)cc2)c(C2CNCCO2)n1 (configuration not stated)	-5.327	–
CC(C)n1nnc(CC(=O)NCC2(c3ccccc3F)CCCC2)n1	17.65	–
Cc1nccn1C1CCCN(C(=O)Cc2cn3ccccc3n2)C1 (configuration not stated)	3.916	–
c1ccc2nc(N3CCOC(Cn4cccn4)C3)cnc2c1 (configuration not stated)	7.131	–
Cc1oncc1C(=O)N1CC[C@H]2[C@@H]1CCC(=O)N2CC1CCOCC1	5.199	–
Cc1ncncc1C(=O)N1CCOC(C)(C(=O)NC2CCCC2)C1 (configuration not stated)	12.89	–
Cc1ncsc1C(=O)NCc1ccnc(OCC(F)(F)F)c1	6.389	–
c1cncc(CCc2nc(C3CC3)nn2-c2ccc3c(c2)OCCO3)c1	–	41.36% and 42.97%
COc1c(CNC(c2ccccc2)c2nccn2C)c(C)nn1C (configuration not stated)	11.35	–
Cc1ccc(CN(CCN(C)C)Cc2ccnn2C2CCCCO2)o1.O=C(O)CC(O)(CC(=O)O)C(=O)O (configuration not stated)	-4.714	–
Cn1ncc2c1CCCC2NCc1ccc(Cl)s1 (configuration not stated)	–	-1.156% and -7.705% and -11.46%
CCN1CCC(CNC(=O)Nc2cc(C)on2)C1 (configuration not stated)	13.21	–
Cc1ccc(CN2CCC3(CC2)CCN(C(=O)c2cccn2C)C3)cc1.O=C(O)C(F)(F)F	-1.664	–
COc1ccccc1C1(C(=O)NCCN2CCCCC2)CCOCC1	7.717	–
CC(C)(CO)NCc1ccc(OCc2ccc3c(c2)OCCO3)cc1.Cl	–	25.27% and 55.16%
